High-throughput results (PubChem)
Compounds with a hit are over-represented: about 3.6% of the library has one in this group of screens.
mHTT-CaM PPI inh: disrupts binding of mutant huntingtin to calmodulin. AlphaScreen His-mHTT/GST-CaM binding, luminescence. inhibition, % at 15 µM. hit rate 3.6% among 190,000. AID 1671202
Pf apPOL inh: Pf-apPOL DNA polymerase inhibition. Recombinant Pf-apPOL, molecular beacon fluorescence, 1.5 h. inhibition, % at 10 µM. hit rate 0.25% among 210,000. AID 1794808
Hits are given with their value; n = inactive; x = no result given; ! = not active in a repeat. Cut-off read from the data, not from the text of the source: active = inhibition above about 50%; inactive = the rest.

SMILES	mHTT-CaM PPI inh	Pf apPOL inh
CCc1cc(-c2n[nH]c(C)c2Oc2ccccc2)c(O)cc1O	81.0	n
Cc1ccc(C(=O)N2CCc3cn(C)c4cccc(c34)C2)cc1C	79.0	n
O=C1CSC(c2ccc(Br)cc2)N1Cc1ccco1 (stereo not drawn)	n	n
CC(C)Oc1ccc(CNC(=O)c2cnn3c4c(cnc23)CCCCCC4)cc1	n	n
Cc1c(-c2ccnn2C(=O)c2cccs2)cnn1-c1ccccc1	x	n
COCCNC(=O)CN1C(=O)/C(=C/c2ccc(Cl)cc2)Sc2ccccc21	n	n
O=[N+]([O-])c1cc(C(F)(F)F)ccc1NCCc1ccccc1	n	n
COc1ccc(NC(=O)CN(c2ccc(C)cc2C)S(C)(=O)=O)cc1OC	n	n
COc1cccc(/C=C2/C(=O)N(c3cccc(Cl)c3)N=C2C)c1	96	n
c1ccc(-c2noc(-c3ccco3)n2)nc1	n	n
COc1ccc(OC)c(C=C2Oc3c(ccc4c3CN(Cc3ccncc3)CO4)C2=O)c1	n	n
O=C(Nc1ccc(F)c(F)c1)c1cnc2n(c1=O)CCS2	n	n
Cc1ccc(N2C=C(C(=O)N3CCCCC3)S(=O)(=O)c3ccccc32)cc1C	58	n
Cc1ccc(-c2[nH]ncc2CN2CCCC2c2cc(C(C)C)on2)cc1C (stereo not drawn)	n	n
O=C(CN1CCOCC1)N1N=C(c2ccccc2)CC1c1ccc(Cl)cc1 (stereo not drawn)	n	n
Oc1ccc(Br)cc1/C=N/n1cnnc1	n	x
Cc1ccccc1-n1nc2c(c1NC(=O)c1cccc([N+](=O)[O-])c1)CSC2	n	n
COc1ccc(NC(=O)N2CCCC3(C2)Nc2ccccc2NC3=NC(C)(C)C)c(C)c1 (stereo not drawn)	n	n
Cn1nc(-c2nc(C3CC3)no2)c2c1CCN(C(=O)C1CCOC1)C2 (stereo not drawn)	n	n
CCc1ccc(NC(=O)c2cc3c(CO)cnc(C)c3oc2=Nc2ccc(OC)cc2OC)cc1	n	57
O=[N+]([O-])c1ccc(N2N=C(c3ccccc3)CC2c2ccccc2O)cc1 (stereo not drawn)	99	n
O=C(Cc1ccccc1)Nc1ccccc1NC(=O)Cc1ccccc1	n	n
CCCC(=O)N1CCc2cn(CC(C)C)c3cccc(c23)C1	53	n
O=C(Nc1ccc(Cl)c(Cl)c1)c1ccc(F)c(S(=O)(=O)NC2CCCC2)c1	65.0	n
Cc1ccc(C2CC(c3ccccc3)=Nc3ccccc3S2)cc1 (stereo not drawn)	x	n
SMILES	mHTT-CaM PPI inh	Pf apPOL inh
O=C(c1ccc(C(F)(F)F)cc1)N1CCC(n2c(-c3ccoc3)nc3cccnc32)C1 (stereo not drawn)	86	n
N#Cc1c(-c2ccc3c(c2)OCO3)nc(N2CCCCC2)[nH]c1=O	62.0	n
CCc1ccc(C2CC(c3ccccc3Cl)Nc3nc(N)nn32)cc1 (stereo not drawn)	52	n
O=C(Nc1nc(-c2ccccn2)cs1)c1ccc(S(=O)(=O)N2CCOCC2)cc1	n	n
CN(C)c1ccc([N+](=O)[O-])cc1/C=C1\C(=O)NN(c2ccc(F)cc2)C1=O	n	n
c1ccc(CNc2ccc3cn[nH]c3c2)cc1	82	n
Cc1ccnc(Nc2nc(-c3ccccc3)cs2)c1	n	n
Cc1nc2cc(NC(=O)Cn3cnc(-c4cccs4)cc3=O)ccc2s1	n	n
O=C1CSC(c2ccco2)N1Cc1ccccc1 (stereo not drawn)	n	n
CC/C(=C\c1ccccc1)c1cccc2oc3ccccc3c12	n	n
N#Cc1ccc([N+](=O)[O-])s1	x	n
Cc1cccc(NCC(O)Cn2c(C)c(C)c3ccccc32)c1 (stereo not drawn)	91	n
COCCNC(=O)CC1CCN(C(=O)c2ccccc2)CC1	n	n
Cn1c(=O)c2c(nc3n(-c4ccccc4)c(-c4ccc(Cl)cc4)cn23)n(C)c1=O	n	n
O=C(Oc1ccccc1)c1cccs1	x	n
Cc1cccc(C(=O)N2CCc3cn(C)c4cccc(c34)C2)c1	n	n
CC(C)(C)c1ccc(Cn2c(N)nc3ccccc32)cc1	88.7	n
CCCC1CCC2(CCCN2CCOC(=S)Nc2cccc(Cl)c2)CC1 (stereo not drawn)	n	n
C=CCN1C(=O)C(O)(CC(=O)c2ccc(OC)c([N+](=O)[O-])c2)c2ccccc21 (stereo not drawn)	n	n
COc1cc(CN2CCCC2c2cc(C)on2)ccc1OC(C)C (stereo not drawn)	n	n
COc1ccc(OC)c(S(=O)(=O)N2CCC3(C2)C(=O)Nc2ccccc23)c1 (stereo not drawn)	99	n
CS(=O)(=O)N1CCN(c2ccc([N+](=O)[O-])c(NCc3ccc(Cl)cc3)c2)CC1	56	n
O=[N+]([O-])c1ccc2[nH]c3c(c2c1)CCCC3NC1CCN(CCc2ccccc2)CC1 (stereo not drawn)	100	n
CN(C)CCCN(C(=O)C1=COCCO1)c1nc2ccc(Br)cc2s1	n	n
CC(=O)Nc1ccc2nc(N3CCC(C(=O)NCCCOC(C)C)CC3)cc(C)c2c1	n	n
SMILES	mHTT-CaM PPI inh	Pf apPOL inh
COc1cc2c(cc1OC)CN(Cc1ccc(OCc3ccccc3)c(OC)c1)CC2	100.2	n
CCc1ccccc1N(CC(=O)Nc1ccccc1Cl)S(C)(=O)=O	n	n
COc1cc(CN2COc3ccc4c(c3C2)OC(=Cc2ccco2)C4=O)cc(OC)c1OC	50.9	n
COc1ccc2nc(C(=O)NCc3cccc(Br)c3)cn2n1	n	n
Cc1ccc(C(Nc2cccc(C)n2)c2ccc3cccnc3c2O)cc1 (stereo not drawn)	98	n
CC1=C/C(=C\c2ccc(-c3ccccc3[N+](=O)[O-])o2)C(=O)O1	51.0	n
COc1ccc(-n2c(SCC(=O)Nc3ccc(C)c(C)c3)nc3[nH]ncc3c2=O)cc1	n	n
CCCCN(CC)S(=O)(=O)c1ccc(C(=O)Nc2nnc(CC)o2)cc1	n	n
CC(=O)Nc1ccc(N=Cc2cc3c(cc2[N+](=O)[O-])OCO3)cc1	n	n
CCOc1ccc(NC(=O)N2CCCC2c2ccc(F)cc2)cc1 (stereo not drawn)	n	n
CCOc1ccc2c(c1)-c1c(ssc1=S)C(C)(C)N2	51	x
Cc1ccsc1C1C(C#N)=C(N)SC(N)=C1C#N	n	n
COc1cc(OC)c(/C=N/NC(N)=S)cc1Br	n	x
CC(NC(=O)C(=O)NCC1CCN(C(=O)NC(C)(C)C)CC1)c1ccccc1 (stereo not drawn)	n	n
O=C(NC(Nc1ccccc1)C(Cl)(Cl)Cl)c1cc([N+](=O)[O-])cc([N+](=O)[O-])c1 (stereo not drawn)	59.0	n
Cc1ccccc1-c1nc(C2CCN(C(=O)c3ccc(F)c(Cl)c3)CC2)no1	93.6	n
O=C(CN1CCC2(CC1)N=C(c1ccc(F)cc1)C(=O)N2)Nc1ccc(F)cc1F	n	n
COC(=O)c1ncoc1-c1ccccc1C(=O)N1CCCCC1	n	n
O=C1c2ccc3ccccc3c2-c2cccc3cccc1c23	x	n
O=[N+]([O-])c1ccc(-c2csc(Nc3cc(Cl)cc(Cl)c3)n2)cc1	n	n
OC(COCC12CC3CC(CC(C3)C1)C2)CN1CCN(c2ccccc2F)CC1 (stereo not drawn)	n	n
COc1ccc(NC(=O)Cn2c(-c3cncs3)nc3ccccc32)cc1	n	n
O=S(=O)(Nc1cccnc1)c1ccc(Br)cc1	n	x
Cc1cccc(-c2nc(Cn3cnc4c(oc5ccccc54)c3=O)c(C)o2)c1	n	n
